We go through 40 compounds from PubChem BioAssay (EPA / NIEHS).

Results filed as inconclusive are left out. The source made the active and inactive calls. Rule for the calls: active = hit-call score of the fitted dose curve at least 0.9, where 1 is the maximum; inconclusive = response in the unintended direction; inactive = score below 0.9.

The assay can be described thus: ATG_M_32_TRANS: Attagene TRANS-FACTORIAL HepG2 Assay for M32 Transcription Factor (Internal Marker) (AID 2282984). Particulars: HepG2 Attagene TRANS M32 internal marker reporter. Here is the method:
ATG_TRANS is a cell-based, multiplexed-readout assay that uses HepG2, a human liver cell line, with measurements taken at 24 hours after chemical dosing in a 24-well plate.ATG_M_32_TRANS is one of 30 assay component(s) measured or calculated from the ATG_TRANS assay. It is designed to make measurements of mRNA induction, a form of inducible reporter, as detected with fluorescence intensity signals by Reverse transcription polymerase chain reaction (RT-PCR) and Capillary electrophoresis technology.Data from the assay component ATG_M_32_TRANS was analyzed into 1 assay endpoint. This assay endpoint, ATG_M_32_TRANS, was analyzed in the positive analysis fitting direction relative to DMSO as the negative control and baseline of activity. Using a type of inducible reporter, measures of mRNA for gain-of-signal activity can be used to understand the background control at the transcription factor-level as they relate to the gene . Furthermore, this assay endpoint can be referred to as a secondary readout, because this assay has produced multiple assay endpoints where this one serves a background control function. To generalize the intended target to other relatable targets, this assay endpoint is annotated to the background measurement intended target family, where the subfamily is internal marker.
Human liver HepG2 cells are transiently transfected with multiple reporter transcription units (MRTUs) in 6-well plates using FuGene 6 reagent (Roche; 3 ml FuGene/1 mg DNA). The MRTU constructs are regulated by a cis-regulating element (promoter). […] A major difference between the CIS and TRANS system is that in CIS activities of endogenous TFs are measured, whereas the TRANS assay evaluates changes in activities of exogenous, chimeric NR-Gal4 proteins. […] At the end of 24 hour incubation, total RNA was isolated using TriZol reagent (Invitrogen). The isolated RNA is then reverse-transcribed using oligo(dT) primer and Mo-MLV reverse transcriptase (Invitrogen) with DNAse I (Ambion) treatment for 30 min. The one-tenth of the produced cDNA was amplified by PCR using Taq DNA polymerase (Invitrogen) and two reporter sequence-specific primers. The PCR products were fluorescently labeled by primer extension with 6-arboxyfluorescein (6-FAM) 5'-labeled reporter sequence-specific primer (2 min at 95 C, 20 s at 68 C and 10 min at 72 C) and these products were digested with 5U of HpaI (New England Biolabs) for 2h at 37 C. The fragments were purified using Qiaquick PCR columns (Qiagen), analyzed on an ABI 3130xL genetic analyzer (Applied Biosystems) with peak positions identified by using a set of X-rhodamine (ROX)-labeled MapMarker1000 molecular weight standards (BioVentures). The raw capillary electrophoresis data was processed using Attagraph software (Attagene).
Turning to `CC(=O)Nc1ccc(S(N)(=O)=O)cc1`, the result was inactive.
The same measure, in the same setting: under `O=C(CC(=O)C(F)(F)C(F)(F)C(F)(F)F)c1cccs1` stands “inactive”; under `Cc1ccccc1OCC(=O)O`, “inactive”.
With `Oc1ccc(Cc2ccccc2O)cc1`, the result was inactive.
Still for that read-out and setting: under `NCc1cccc(CN)c1` stands “inactive”.
As a reminder, the AC50 is the concentration giving half of the maximal activity seen. With `CCOC(=O)c1nc(C(Cl)(Cl)Cl)n(-c2ccc(Cl)cc2Cl)n1`, the half-maximal activity concentration (AC50) was 100 µM (active).
For `NC(C(F)(F)F)C(F)(F)F`, the outcome was inactive.
Turning to `Cc1cc(=O)oc2cc(O)ccc12`, the compound was classed as inactive.
The same measure, in the same setting: the value for `CNNCc1ccc(C(=O)NC(C)C)cc1` was “inactive”.
Same read-out and setting: under `O=c1cc(-c2ccccc2)oc2ccc3ccccc3c12` stands “inactive”.
Same read-out and setting: the value for `Cc1ccc(N=Nc2c(O)ccc3ccccc23)c(C)c1` was “inactive”; that for `OCC(CO)(CBr)CBr` was “inactive”; that for `O=C1C=CC(=O)N1c1cccc(N2C(=O)C=CC2=O)c1` was “inactive”.
As for `OCCN1CN(CCO)CN(CCO)C1`, the outcome was inactive.
The same measure, in the same setting: under `C=CC(=O)OCCN(CC)CC` stands “inactive”.
On the same count and under the same terms, the value for `FC(F)(F)N1C(F)(F)C(F)(F)OC(F)(F)C1(F)F` was “inactive”; that for `CC(C)(C)c1ccc(O)c(O)c1` was “inactive”; that for `O=C(Nc1ccc(Cl)c(Cl)c1)c1cc(Cl)cc(Cl)c1O` was “inactive”.
The same measure, in the same setting: the value for `CCC(=O)O` was “inactive”; that for `CCCCCCCCCCCCCCCCCC[N+](C)(C)Cc1ccccc1` was “inactive”; that for `NC(=NCCCCCCN=C(N)/N=C(\N)Nc1ccc(Cl)cc1)/N=C(\N)Nc1ccc(Cl)cc1` was “inactive”.
In the case of `O=S(=O)(O)C(F)(F)C(F)(F)C(F)(F)C(F)(F)C(F)(F)C(F)(F)C(F)(F)C(F)(F)C(F)(F)C(F)(F)F`, the result was inactive.
Same read-out and setting: under `CCc1ccccc1O` stands “inactive”; under `CC(C)[C@@H]1CC[C@@H](C)C[C@H]1O`, “inactive”.
As to `CCCCc1ccc2ccccc2c1S(=O)(=O)O`, the call was inactive.
Still for that read-out and setting: the value for `CCCCCCCCC1CCC(=O)O1` (stereo not given) was “inactive”; that for `Cc1ccccc1C(OCCN(C)C)c1ccccc1` (stereo not given) was “inactive”.
On the same count and under the same terms, under `COC1=CC(=O)C[C@@H](C)[C@]12Oc1c(Cl)c(OC)cc(OC)c1C2=O` stands “inactive”; under `Cc1ccc(C(=O)c2ccccc2)cc1`, “inactive”; under `CCCCC(CC)C(=O)OCCOCCOCCOCCOC(=O)C(CC)CCCC` (stereo not given), “inactive”.
Turning to `Nc1ccc(O)c(C(=O)O)c1`, the compound was called inactive.
As for `CCN(CC)CC`, the call was inactive.
The same measure, in the same setting: under `O=C1OC(=O)C(F)(F)C1(F)F` stands “inactive”; under `C=CC(=C)CC/C=C(\C)CCC=C(C)C`, “inactive”; under `Cc1cc(C(=C2C=CC(=Nc3ccc(S(=O)(=O)O)cc3)C=C2)c2ccc(Nc3ccc(S(=O)(=O)O)cc3)cc2)cc(S(=O)(=O)O)c1N`, “inactive”.
Consider `CCCCCCCCCCCC[N+](C)(C)CCCCCCCCCCCC`, for which the call was inactive.
As for `COc1cccc(O)c1`, the result was inactive.
On the same count and under the same terms, the value for `O=CC(F)(F)C(F)(F)C(F)(F)C(F)F` was “inactive”.
On the same count and under the same terms, the value for `CC(C)(C)c1ccc(CCC=O)cc1` was “inactive”.
On the same count and under the same terms, the value for `C[N+](C)(CCCNS(=O)(=O)CCC(F)(F)C(F)(F)C(F)(F)C(F)(F)C(F)(F)C(F)(F)F)CC(=O)[O-]` was “inactive”.
